IDE cell inh = inhibitors of human insulin-degrading enzyme in cells; P14735; HEK cells, FAbetaB cleavage, fluorescence polarization; inhibition, % at 5.59 µM; 320,000 compounds, 0.41% hits; AID 434962;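 active = percent inhibition above the average of all tested compounds plus 3 SD, set per screening campaign, cut at about 16% in these data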;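 also: IDE supplied by intact live HEK cells; FP after avidin binding of uncleaved biotin substrate so inhibition keeps polarization high; 0% = DMSO wells and 100% = 60 µM reference IDE inhibitor Ii1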
ALR H2O2 inh = inhibitors of human sulfhydryl oxidase ALR. 290,000 compounds, 3.8% hits. purified ALR, DTT oxidation, H2O2 HRP-luminol luminescence. inhibition, % (test concentration not listed). AID 485317;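 active = mean replicate inhibition above about 79%, with every replicate also reaching it, limit read from the data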
Target sequence (P55789 whole entry, looked up): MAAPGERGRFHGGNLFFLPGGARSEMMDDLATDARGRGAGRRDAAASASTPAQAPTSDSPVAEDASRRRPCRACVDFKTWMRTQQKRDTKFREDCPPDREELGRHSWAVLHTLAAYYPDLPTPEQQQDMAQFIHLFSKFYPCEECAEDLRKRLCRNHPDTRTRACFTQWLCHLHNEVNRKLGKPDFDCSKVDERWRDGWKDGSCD
IDE act = activators of human insulin-degrading enzyme in cells | P14735 | HEK cells, FAbeta-B cleavage, fluorescence polarization; 0% vehicle, 100% cell-free pure enzyme wells | activation, % at 5.96 µM | 340,000 compounds, 0.073% hits | AID 493087;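 active = activation above the mean of all tested compounds plus 3 SD, set per screening campaign, cut at about 17% in these data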
PolyA inhibitor = inhibitors of polyadenylation in S. cerevisiae; activity score, % at 12 µM; AID 1875; 300,000 compounds, 0.02% hits; S. cerevisiae SKY197-pL101 polyadenylation reporter, beta-gal luminescence; efflux-impaired pdr1/pdr3 knockout yeast; score 100 = 6 SD above DMSO;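 active = lowest replicate activity score at least 50, where 100 means six control SD above control mean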;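 also: yeast exposed to compound for 9 h at 30 °C; higher score means more reporter readthrough which indicates perturbed polyadenylation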
M18AAP inhibitor = blocks P. falciparum M18 aspartyl aminopeptidase | 290,000 compounds, 1.2% hits | inhibition, % at 7.35 µM | AID 1822 | recombinant PfM18AAP, H-Glu-NHMec fluorogenic cleavage;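 active = inhibition above the campaign mean inhibition over all tested compounds plus 3 SD, cut at about 28% in these data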;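 also: 0% = plate median of test compound wells and 100% = 2 mM ZnCl2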
CaV13 ICDI inh = Primary screen for inhibitors of IQ motif and Ca2+-dependent inactivation inhibitor domain binding in CACNA1D, Förster resonance energy transfer in living cells, … | AID 743397 | 340,000 compounds, 0.098% hits | inhibition, % at 12.3 µM | HEK cells, CFP/YFP FRET ICDI-IQ, plate reader, 10 min; percent FRET-ratio fall versus neutral wells;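 active = mean replicate inhibition of at least 30% and at least 1% of replicates passing that level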;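 also: 0% = median of the neutral control wells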
Active calls of the source: *; · = no result shown. This is a sample that favours compounds with a hit; in the whole collection about 4.1% have one here.

SMILES | IDE cell inh | ALR H2O2 inh | IDE act | PolyA inhibitor | M18AAP inhibitor | CaV13 ICDI inh
O=C1CN(C(=O)N[C@@H](Cc2ccccc2)C(=O)N[C@H](Cc2ccccc2)C(=O)O)c2ccccc2N1 | -4 | -2 | -1 | -18 | -4 | ·
CN1C(=O)C(Cl)(Cl)C(=O)c2ccccc21 | · | · | -11 | -3 | 38* | ·
CC(C)(C)NC(=O)C1Cc2ccccc2CN1S(=O)(=O)c1ccc(F)cc1 (centres undefined) | 2 | 0 | · | -11 | 1 | -4
Cc1c(C(=O)NNC(=O)c2ccccc2O)oc2ccc(Br)cc12 | 4 | 4 | -1 | -3 | · | -6
Cn1c(-c2ccc3c(c2)OCO3)cnc1NCc1cccc(O)c1 | 2 | 88* | 2 | -5 | 1 | -5
COc1ccc(NC(=O)CSCC(=O)Nc2ccccc2N2CCCC2)cc1 | -10 | 99* | 7 | -12 | · | -2
CCC/C(C#Cc1ccsc1)=C1/c2ccccc2C(=O)N1c1ccccc1 | -1 | -1 | 3 | · | · | -3
CC(=O)Nc1ccc(Nc2nnc(-c3ccc(O)cc3)c3ccccc23)cc1 | 3 | 84* | 0 | 4 | 9 | -3
CC(=O)c1[nH]c(C)c(C(=O)N2CCCC(Nc3ccc(C(C)C)cc3)C2)c1C (centres undefined) | · | · | 6 | 5 | 5 | -7
O=S(=O)(c1ccc(Br)s1)N1CCC(Cc2ccccc2)CC1 | 3 | -3 | 5 | -23 | -7 | -6
CCCNC(=S)Nc1ccc(CC(=O)OC)cc1 | 3 | 2 | 6 | -18 | 7 | -3
Cn1c(N)c(C(=O)CCl)c(=O)n(Cc2ccccc2)c1=O | -2 | 99* | 0 | 0 | 2 | -5
COc1cccc(-n2nnnc2S(C)(=O)=O)c1 | 0 | 99* | 1 | -51 | -54 | ·
Cc1n[nH]c(=O)n1-c1cccc(C(F)(F)F)c1 | -6 | -8 | -1 | 8 | -12 | -5
COC(=O)c1ccc(-n2c(C)cc(C(=O)CSc3ccc(NC(C)=O)cc3)c2C)cc1 | -2 | 91* | 2 | -1 | 5 | -3
COc1cc(C(CC(=O)Nc2cc(C)ccn2)N2Cc3ccccc3C2=O)cc(OC)c1OC (centres undefined) | 7 | -19 | 0 | 4 | -2 | -3
CCN(c1ccccc1)S(=O)(=O)c1cccc(C(=O)Nc2ccc(C)cn2)c1 | -4 | 0 | -3 | 8 | 4 | ·
CCCn1c(=O)[nH]c(=O)c2c1nc(-c1ccc(OC)c(Br)c1)n2CCOC | 1 | -1 | 1 | 10 | 3 | -1
O=C1NN(c2ccccc2)C(=O)/C1=C\c1ccccc1OCC(=O)N1CCOCC1 | 5 | 99* | -6 | 2 | -10 | -5
CC1=C(C(=O)OC2CCCCC2)C(c2ccccc2)NC(=O)N1 (centres undefined) | 15 | 97* | -15 | 13 | 3 | -19
COc1ccc(OC)c(/C=N\Nc2nccs2)c1 | 1 | 26 | 3 | -9 | · | -6
COc1ccc(N2CCN(C(c3cccs3)C(C)NS(C)(=O)=O)CC2)cc1 (centres undefined) | -3 | 99* | 1 | 11 | 2 | -5
CCc1c(C)nc(SCC(=O)Nc2nc(-c3ccc(OC)cc3)cs2)[nH]c1=O | -3 | 99* | -5 | -14 | -4 | -4
Cc1ccc2c3c([nH]c2c1)C(=O)CC(C)(C)S3 | -2 | 98* | 0 | -34 | 2 | 9
CC(=O)OC1CC(C)(C)N(OC(=O)c2ccccc2)C(C)(C)C1 | 3 | · | 3 | 13 | -9 | -4
SMILES | IDE cell inh | ALR H2O2 inh | IDE act | PolyA inhibitor | M18AAP inhibitor | CaV13 ICDI inh
N=C1SCC(=O)N1/N=C/c1ccccc1 | -2 | -6 | 6 | -5 | -4 | 2
COc1ccc(-c2nc(SC(C)C(=O)NCC3CCCO3)n[nH]2)cc1 (centres undefined) | 1 | -3 | 4 | 3 | · | -7
CC(C)NC(=O)c1cc2nc(-c3ccco3)cc(C(F)(F)F)n2n1 | 0 | 4 | 3 | -5 | -1 | -8
COc1cc(/C=N/NC(=O)c2ccc(-n3cccc3)cc2)ccc1O | 1 | 99* | -11 | 4 | 9 | -16
CCn1cnc2cc(NCc3ccc(C)cc3)ccc21 | -6 | 87* | -2 | -4 | 13 | ·
Nc1c(C=C2C=CC(=O)C=C2)c(=O)nc2sc(CC(=O)N3CCOCC3)nn12 | 3 | 98* | 6 | 1 | -1 | -2
Cc1ccc(S(=O)(=O)N2C(c3ccc(Cl)c(Cl)c3)CC=C(C(=O)O)C2c2ccc(Cl)cc2)cc1 (centres undefined) | · | · | · | · | · | -10
O=C1CSC(c2ccccn2)N1c1cccc(Cl)c1 (centres undefined) | 1 | 99* | 9 | -4 | 7 | -6
Cc1noc(NS(=O)(=O)c2ccc(NC(=O)/C=C/c3ccc(Br)cc3)cc2)c1C | · | 91* | -10 | · | -14 | ·
COc1cc(C(=O)ON=C2C(C)=CC(=O)C=C2C)cc(OC)c1OC | 6 | 99* | 0 | -8 | 9 | -10
O=C(Nc1ccn(CCCNC2CCN(Cc3ccccc3)CC2)c(=O)n1)OCc1ccccc1 | · | · | · | · | · | -4
CC12CC(NC(=O)N1c1cccc(C(=O)N3CCCCC3)c1)c1ccccc1O2 (centres undefined) | -1 | 1 | -5 | -10 | 0 | -3
COc1cccc(/C=C/C(=O)Nc2ccc3c(c2)OCCO3)c1OC | 6 | -2 | -1 | -8 | 2 | -5
CCn1c(=O)c([N+](=O)[O-])c(Cl)c2ccccc21 | 1 | 5 | 3 | -21 | -94 | ·
O=C(CCC(=O)N1CCOc2ccc(Cl)cc21)NCCCN1CCN(Cc2ccccc2)CC1 | 5 | -35 | 1 | 10 | -2 | -5
CCN(CC)CCCn1c2c(c(SCC(=O)Nc3ccc4c(c3)OCO4)nc1=O)CCC2 | -4 | 96* | 0 | 17 | · | -6
CCc1cc(C(=O)N/N=C/c2ccc(O)cc2O)c2ccccc2n1 | 1 | 83* | 3 | -4 | 22 | ·
Oc1ccc(/C=N/Nc2ccc(C(F)(F)F)cn2)cc1 | -1 | 97* | 1 | -20 | 1 | -2
CC/C(C)=N/NC(=S)NCc1ccco1 | 0 | 68 | -3 | 2 | 16 | -2
O=C(NNc1cccc(Cl)n1)c1ccc(Cl)nc1 | 3 | 26 | -1 | 5 | 26 | 2
O=C(NCc1ccco1)c1ccccc1NS(=O)(=O)c1cccs1 | 7 | 1 | 4 | 29 | 2 | -9
Cc1nn(Cc2ccccc2)c(N)c1C#N | -5 | -7 | 4 | 8 | -1 | -5
O=C(NCCN1CCN(c2ccccc2)CC1)C1(S(=O)(=O)c2ccc(Cl)cc2)CC1 | -1 | 99* | 2 | · | -1 | -5
N#C/C(=C\c1ccccc1)C(=O)NCc1ccc(F)cc1 | 4 | 3 | -1 | 9 | 20 | -5
O=C1NC(C(=O)O)=CC(c2ccc([N+](=O)[O-])cc2)N1 (centres undefined) | 0 | 78* | 1 | 11 | 12 | -5

Screens deposited in PubChem BioAssay by several laboratories.
